Most compounds without a hit are left out; they make up all but 22% or so of the library.
Cycloheximide cs – Cycloheximide Counterscreen for Small Molecule Inhibitors of Shiga Toxin; cell reporter, cycloheximide protein synthesis inhibition counterscreen; AID 2314, 2010; max response, %; 300,000 compounds, 12% hits; in the data active means max response mostly above about 13%, no sharp cut-off; inactive means mostly below about 14%; further: read at 38.3 µM for the half of the compounds with a filed dose; 0% is about no effect
Shiga toxin inh – A qHTS for Small Molecule Inhibitors of Shiga Toxin. Vero cells, Shiga toxin protein synthesis inhibition reporter. AID 2315, 2010. 290,000 compounds, 9.2% hits. inhibition, % at 38.7 µM; in the data active means inhibition mostly above about 28%, no sharp cut-off; inactive means mostly below about 43%; further: 0% is about no effect
LmPK inh – qHTS Assay for Inhibitors of Leishmania Mexicana Pyruvate Kinase (LmPK) | 290,000 compounds, 0.37% hits | purified LmPK, Kinase-Glo ATP luminescence, 1 h | AID 1721, 2009 | Q27686 | Potency, µM (series often up to 57.5 µM), without a hit: at the highest dose activity change, negative = inhibition, most hits filed as inhibitors; further: potency means the concentration at half of the fitted maximal effect; on the % scale 0 is the no-effect control and ±100 the full control effect
Target sequence (Q27686 whole entry, looked up): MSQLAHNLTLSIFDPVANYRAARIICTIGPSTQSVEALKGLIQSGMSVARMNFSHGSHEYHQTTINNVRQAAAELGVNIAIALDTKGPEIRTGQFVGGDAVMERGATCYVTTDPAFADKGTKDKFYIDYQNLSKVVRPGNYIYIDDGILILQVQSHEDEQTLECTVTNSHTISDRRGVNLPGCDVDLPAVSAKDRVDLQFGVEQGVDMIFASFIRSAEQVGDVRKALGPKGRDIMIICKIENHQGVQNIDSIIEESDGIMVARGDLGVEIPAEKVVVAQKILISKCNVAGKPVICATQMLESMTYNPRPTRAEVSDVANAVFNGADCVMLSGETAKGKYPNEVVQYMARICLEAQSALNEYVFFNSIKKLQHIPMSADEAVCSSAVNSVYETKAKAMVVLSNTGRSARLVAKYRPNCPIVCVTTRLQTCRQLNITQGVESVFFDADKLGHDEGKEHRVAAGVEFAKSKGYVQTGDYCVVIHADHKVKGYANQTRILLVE
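Kinase-Glo luminescence read after 1 h RT reaction of 0.1 nM LmPK with 0.5 mM PEP and 0.1 mM ADP. Activity scaled between uninhibited and enzyme-free controls.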
Pf growth 48h – Primary qHTS for delayed death inhibitors of the malarial parasite plastid, 48 hour incubation. P. falciparum luciferase growth in erythrocytes, 48 h. Potency, µM (series often up to 28.7 µM), for inactives: top-dose activity change, negative = inhibition, most hits filed as inhibitors. 310,000 compounds, 5.9% hits; further: potency means the concentration at half of the fitted maximal effect; on the % scale 0 is the no-effect control and ±100 the full control effect
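Luciferase-expressing P. falciparum in infected erythrocytes (2% hematocrit, 0.1% parasitemia final) in RPMI 1640/0.5% Albumax were exposed to compound for 48 hours at 37 C, 5% CO2; growth read as luminescence.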
Pf growth 96h – Primary qHTS for delayed death inhibitors of the malarial parasite plastid, 96 hour incubation | P. falciparum luciferase reporter growth, 96 h | Potency, µM (highest dose often 28.7 µM), without a hit: at the highest dose activity change, negative = inhibition, hits mostly inhibitors | 320,000 compounds, 6.9% hits | AID 504834, 2011; further: potency means the concentration at half of the fitted maximal effect; on the % scale 0 is the no-effect control and ±100 the full control effect
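Luminescence readout: decreased luciferase signal marks inhibited growth of reporter-expressing P. falciparum in infected red cells (2% hematocrit, 0.05% parasitemia final), exposed to compound two generations (96 h, 37 C, 5% CO2).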
An asterisk follows results filed as active; [ ] = another dose, or the depositor's remark. Unless noted, the call rests on the fitted dose curve; in most records, active means well fitted inhibition curve with a large enough effect; inconclusive means small, poorly fitted or top-dose-only effect, or another doubt; inactive means no such curve, though single readings can be large or run the other way.

Results for COc1ccccc1N(CC(=O)Nc1ccc(Cc2ccncc2)cc1)S(=O)(=O)c1ccccc1 ?
Cycloheximide cs: -3.0; Shiga toxin inh: -4.6; LmPK inh: 0.7%; Pf growth 48h: 8.28µM*; Pf growth 96h: inconclusive

Results for CCOC(=O)C1CCCN(C(=O)c2ccc3oc(Cc4ccccc4)nc3c2)C1 (stereo not given) ?
Cycloheximide cs: 48.5*; Shiga toxin inh: 75.8*; LmPK inh: -11.5%; Pf growth 48h: -4.5%; Pf growth 96h: 16.2%

How did CC1CCN(c2ccc3nnc(CCC(=O)Nc4cccc(F)c4)n3n2)CC1 do in these assays?
Cycloheximide cs: 2.3; Shiga toxin inh: -1.6; LmPK inh: 9.8%; Pf growth 48h: inconclusive; Pf growth 96h: inconclusive

How did CCC(=O)Nc1cccc(-n2nnnc2SCC(=O)N2CCCCC2)c1 do in these assays?
Cycloheximide cs: 17.5*; Shiga toxin inh: 27.4; LmPK inh: 0.7%; Pf growth 48h: 6.2%; Pf growth 96h: -8.8%

Results for COc1nc(-c2ccccc2)ccc1-c1noc(C)n1 ?
Cycloheximide cs: 62.2*; Shiga toxin inh: 72.2*; LmPK inh: 0.8%; Pf growth 48h: 75.8%

Results for Cc1ccccc1CN1CCC(CNC(=O)C2CCCN(c3ncnc4c3nc3n4CCCCC3)C2)CC1 (stereo not given) ?
Cycloheximide cs: 7.3; Shiga toxin inh: -12.0; LmPK inh: 5.3%; Pf growth 48h: 11.7µM*; Pf growth 96h: 6.57µM*

How did Cc1ccn2c(NC3CCCC3)c(-c3cccs3)nc2c1 do in these assays?
Cycloheximide cs: 22.9*; Shiga toxin inh: 27.5*; LmPK inh: -11.6%; Pf growth 48h: 36.0%; Pf growth 96h: 90.1%

How did O=C(NC(=S)Nc1ccc(-c2nc3ncccc3o2)cc1)c1ccccc1F do in these assays?
Cycloheximide cs: 13.6; Shiga toxin inh: 3.0; LmPK inh: 3.5%; Pf growth 48h: -11.7%; Pf growth 96h: -14.5%

Results for Cc1ccccc1NC(=O)c1cnc(Nc2nc3ccccc3s2)nc1C ?
Cycloheximide cs: 1.4; Shiga toxin inh: -5.6; LmPK inh: 0.7%; Pf growth 48h: 33.3%; Pf growth 96h: 82.7%

Results for Cc1nc(-c2noc(-c3ccccc3Cl)n2)c(C(F)(F)F)o1 ?
Cycloheximide cs: 60.6*; Shiga toxin inh: 46.7*; LmPK inh: -19.9%; Pf growth 48h: 91.9%; Pf growth 96h: 19.3%

Results for COC(=O)CCCC1=CC2=CC(=O)C(C)(OC(=O)c3cccs3)C(=O)C2=CN1c1ccc(OC)cc1 (stereo not given) ?
Cycloheximide cs: -1.0; Shiga toxin inh: 13.2; LmPK inh: -8.3%[11.5 µM]; Pf growth 48h: 6.57µM*; Pf growth 96h: 13.1µM*

What do the screens show for `COc1ccccc1C1c2[nH]c3ccccc3c2C[C@H]2C(=O)N(C3CCN(Cc4ccccc4)CC3)CC(=O)N12` (stereo not given in full)?
Cycloheximide cs: -3.2; Shiga toxin inh: -7.2; LmPK inh: 4.5%; Pf growth 48h: 1.85µM*; Pf growth 96h: 1.47µM*

What do the screens show for `COCCNC(=O)c1ccc2c(Cl)c3c(nc2c1)CCC3`?
Cycloheximide cs: 45.9*; Shiga toxin inh: 77.0*; LmPK inh: 3.8%; Pf growth 48h: 109.6%; Pf growth 96h: 23.4%

How did Cc1oc2ncnc(N)c2c1C do in these assays?
Cycloheximide cs: 3.9; Shiga toxin inh: 9.8; LmPK inh: -7.8%; Pf growth 48h: 14.3%; Pf growth 96h: 139.1%

Results for COc1cccc(C2c3[nH]c4ccccc4c3C[C@H]3C(=O)N(CCCCCO)CC(=O)N23)c1 (stereo not given in full) ?
Cycloheximide cs: -6.2; Shiga toxin inh: -5.7; LmPK inh: -4.5%; Pf growth 48h: inconclusive; Pf growth 96h: inconclusive

What do the screens show for `O=C(COc1ccccc1)NCC(=O)Nc1cccc(S(=O)(=O)NC2=NCCC2)c1`?
Cycloheximide cs: -3.2; Shiga toxin inh: 15.0; LmPK inh: -0.6%; Pf growth 48h: -7.4%; Pf growth 96h: 1.4%

How did CCOC(=O)c1cnc2c(N=Nc3cccc(Cl)c3)c(N)nn2c1N do in these assays?
Cycloheximide cs: 7.3; Shiga toxin inh: -5.7; LmPK inh: 1.5%; Pf growth 48h: 12.8%; Pf growth 96h: 0.657µM*

How did O=[N+]([O-])c1cccc(/C([O-])=C(/C(=S)Nc2ccccc2)[n+]2ccccc2)c1 do in these assays?
Cycloheximide cs: 80.4*; Shiga toxin inh: active; LmPK inh: -0.6%; Pf growth 48h: -8.8%; Pf growth 96h: inconclusive

How did CCN(CC)C(=O)CSc1nnc2sc3ccccc3n12 do in these assays?
Cycloheximide cs: 2.9; Shiga toxin inh: -8.2; LmPK inh: 3.5%; Pf growth 48h: 28.2%; Pf growth 96h: inconclusive

What do the screens show for `CC1(C)CC(c2nc(-c3ccccc3)cs2)CCS1` (stereo not given)?
Cycloheximide cs: 15.9*; Shiga toxin inh: -1.5; LmPK inh: -7.1%; Pf growth 48h: 7.2%; Pf growth 96h: 3.1%

Results for Cc1cccc(NC(=O)CNC(=O)CSc2nc(N)cc(N)n2)c1C ?
Pf growth 48h: 32.8%; Pf growth 96h: 7.3%

What do the screens show for `COc1ccc(-n2nc(C(=O)NCC(=O)N3CCN(c4ccccn4)CC3)c3ccccc3c2=O)cc1OC`?
Cycloheximide cs: 15.3*; Shiga toxin inh: 25.6; LmPK inh: 2.4%; Pf growth 48h: -17.7%; Pf growth 96h: 3.0%

What do the screens show for `CSc1ccccc1OCc1cc(C(=O)NC2CCOC2)no1` (stereo not given)?
Cycloheximide cs: 48.7*; Shiga toxin inh: 48.8*; LmPK inh: -3.8%; Pf growth 48h: 7.0%; Pf growth 96h: 41.0%

Results for O=C(c1cc2cc3ccc(Cl)cc3nc2o1)N1CCC2(CC1)OCCO2 ?
Cycloheximide cs: 7.2; Shiga toxin inh: 17.6; LmPK inh: -1.8%; Pf growth 48h: 2.5%; Pf growth 96h: -21.2%

What do the screens show for `O=C(CN1C(=O)NC(c2ccccc2)(c2ccccc2)C1=O)N1CCOCC1`?
Pf growth 48h: -0.1%; Pf growth 96h: -9.7%

Results for Cc1onc(-c2c(F)cccc2Cl)c1C(=O)NC(=S)NCc1cccnc1 ?
Cycloheximide cs: 1.4; Shiga toxin inh: 2.5; LmPK inh: 2.4%; Pf growth 48h: -21.1%; Pf growth 96h: -8.3%

Results for O=c1[nH]c(C2CCN(S(=O)(=O)c3ccc4c(c3)OCCO4)CC2)nc2c1nnn2Cc1ccccc1F ?
Cycloheximide cs: -7.1; Shiga toxin inh: -8.2; LmPK inh: -4.8%; Pf growth 48h: inconclusive; Pf growth 96h: 13.1µM*

Results for CCOC(=O)C1=C(C)Nc2ccc(C)cc2S1 ?
Cycloheximide cs: -1.6; Shiga toxin inh: 7.8; LmPK inh: 3.6%; Pf growth 48h: 42.4%; Pf growth 96h: -11.0%

What do the screens show for `CCOC(=O)C(=O)N=Nc1c(O)n(C)c2ccccc12`?
Cycloheximide cs: -3.4; Shiga toxin inh: -7.6; LmPK inh: -0.5%; Pf growth 48h: 3.1%; Pf growth 96h: -0.7%

How did COC(=O)C1CN(S(=O)(=O)c2ccccc2)CCN1S(=O)(=O)c1ccccc1 (stereo not given) do in these assays?
Cycloheximide cs: -10.3; Shiga toxin inh: -3.7; LmPK inh: 2.4%; Pf growth 96h: inconclusive

Screening results as filed in PubChem.
